One assay deals with astro (control astrocytes). The assay is described as follows: Drug repurposing screens with cells derived from glioblastoma tumor samples (AID 1345199). For activity, negative = cell killing: % is set by controls: 0 for no effect and ±100 for the full control effect. Note: nearly all actives have a fitted effect of over 40% in size. Note: potency is the fitted concentration of half-maximal effect. The conditions noted are these: viability, ATP luminescence, 48 h; series mostly up to 45.9 µM. An outline of the steps: (§1)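 Primary testing used CD133+ neurospheres from four GBM patients, seven concentrations, 48 h exposure and ATP-based viability; confirmation added three slower-growing patient lines.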

Experiment in assay [1]: as above
The conditions noted are these: GBM patient neurospheres viability, ATP luminescence, 48 h. An outline of the steps:
as §1

For assay [2], the target named is Nuclear receptor subfamily 1 group I member 2 (Rattus norvegicus) (UniProt Q9R1A7). The assay can be described thus: qHTS assay for small molecule activators of the rat pregnane X receptor (rPXR) signaling pathway (AID 651751; call rule not given here; note: 0% is about no effect). The conditions noted are these: rPXR reporter cells, luciferase (One-Glo), 24 h.
Sequence of Nuclear receptor subfamily 1 group I member 2 (Rattus norvegicus) (Q9R1A7 whole entry, looked up): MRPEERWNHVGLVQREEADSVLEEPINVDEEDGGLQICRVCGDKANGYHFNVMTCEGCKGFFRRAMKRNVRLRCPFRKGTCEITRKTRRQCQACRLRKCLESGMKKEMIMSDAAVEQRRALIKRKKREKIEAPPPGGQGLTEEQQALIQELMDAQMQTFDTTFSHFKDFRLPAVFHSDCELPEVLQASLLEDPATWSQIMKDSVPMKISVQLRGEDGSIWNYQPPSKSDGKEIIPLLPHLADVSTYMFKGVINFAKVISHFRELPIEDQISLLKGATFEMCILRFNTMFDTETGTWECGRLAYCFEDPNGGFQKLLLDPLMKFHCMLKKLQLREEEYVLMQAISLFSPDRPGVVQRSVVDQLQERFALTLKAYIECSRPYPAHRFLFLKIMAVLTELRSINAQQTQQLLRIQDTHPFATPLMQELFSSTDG
Assay [3] can be described thus: qHTS assay for small molecule activators of the human pregnane X receptor (PXR) signaling pathway (AID 720659; call rule not given here; note: 0% is about no effect). For orientation: Quantitative high-throughput screening tests each substance at several concentrations.
Setting [4] is: at 45.9 µM (top of the series), tumour line B.

Each structure is given as a SMILES string. Several values for one entry are separate records, joined by “and”; a condition that tells them apart may be missing. Equal entries are not always repeated. Values without a mark were called inactive. Records with an inconclusive call do not appear. Activity calls are given as the source filed them. Unless noted, calls come from the whole dose curve; as a rule, active = well fitted inhibition curve with a large enough effect; inconclusive = small, poorly fitted or top-dose-only effect; inactive = flat fitted curve, though single readings scatter.

Turning to `CCCCCCCCCCCCCCCCOCCOCCOCCOCCOCCOCCOCCOCCOCCOCCOCCOCCOCCOCCOCCOCCOCCOCCOCCOCCO`, the Potency in the assay on astro is 3.16 µM (active).

On to `CCN(CC)CCC(=O)N1c2ccccc2Sc2ccc(C(F)(F)F)cc21`, for which the Potency entry in the assay with astro was “inactive”.

`CCOc1cc(-c2nccc3cc(OC)c(OC)cc23)cc(OCC)c1OCC`: the Potency result with astro was “inactive”.

Regarding `C[N@+]12CCCC[C@@H]1CCC(=C(c1cccs1)c1cccs1)C2`, in the assay with astro, the Potency result was “inactive”.

As for `O=C(CCCN1CCN2CCCC2C1)c1ccc(F)cc1` (configuration not stated), the Potency entry with astro was “inactive”.

As to `O=C(NNCS(=O)(=O)O)c1ccncc1`, the activity, negative = cell killing in assay [1] (setting [4]) was -4.21%; in assay [1] (at 46 µM (top of the series), tumour line A), -67.1%. The Potency entry in the assay with astro was “inactive”.

With `O=C(c1cc2ccccc2o1)N1CCN(Cc2ccccc2)CC1`, the activity, negative = cell killing in assay [1] (setting [4]) was -15.4%. For the same molecule, the Potency in assay [1] (tumour line A) is 11.2 µM (active). In the assay with astro, the Potency result was “inactive”.

`C=C1C(CCl)(CCl)C2(Cl)C(Cl)C(Cl)C1(Cl)C2(Cl)Cl` (configuration not stated): in the assay on astro, the Potency entry is “inactive”.

`CCCCCCCCCc1ccc(OCCOCCO)cc1`: the Potency with astro was 12.6 µM (active).

`CC1=CC(=C(c2ccc(N)cc2)c2ccc(N)cc2)C=CC1=N`: the Potency in the assay on astro is 3.16 µM (active).

With `C=C1CC[C@H](O)CC1=C/C=C1\CCC[C@]2(C)[C@@H]([C@H](C)CCCC(C)(C)O)CC[C@@H]12`, the Potency in the assay on astro is 20 µM (active).

Consider `CC(C)OC(=O)Nc1ccc2nc(-c3cscn3)[nH]c2c1`, for which, in the assay on astro, the Potency is 2.82 µM (active).

For `Cc1ccccn1`, the activity, negative = cell killing is -10.1% in assay [1] (setting [4]) and -22.4% in assay [1] (at 46.1 µM (top of the series), tumour line C). The Potency result in the assay with astro is “inactive”.

On to `CCC(=O)c1ccc2c(c1)N(CCCN1CCN(CCO)CC1)c1ccccc1S2`, for which the Potency with astro is 17.8 µM (active).

As for `O=c1n(CC2CO2)c(=O)n(CC2CO2)c(=O)n1CC1CO1` (configuration not stated), the max response in assay [2] was -7.41% and -4.4%. Besides, the molecule was classed as inactive in assay [3].
